# Assay results: PubChem BioAssay (NCATS)
# Results filed as inconclusive are left out. Active and inactive are the calls of the source. Unless noted, the call rests on the fitted dose curve; in most records, active means well fitted curve in the direction sought with a large enough effect; inconclusive means small, poorly fitted or top-dose-only effect, or another doubt; inactive means no such curve, though single readings can be large; an effect the other way counts as inactive or inconclusive.
# How the values were obtained:
# [1] = qHTS Assay for Identifying Gametocytocidal Compounds (AID 743244); further: potency means the concentration at half of the fitted maximal effect;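 on max response: on the % scale 0 is the no-effect control and ±100 the full control effect; actives lower the fluorescent signal which means gametocytes are killed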; details: P. falciparum 3D7 stage III-V gametocytes, alamarBlue, 72 h; max response: stronger effect = lower value
# In short: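 Viability read-out was resazurin reduction (alamarBlue, 24 h) measured at Ex 525/Em 598 nm. Beforehand, late-stage (III-V) 3D7 P. falciparum gametocytes at 20,000 cells/well were incubated with compound 72 h at 37C under 5% CO2.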
# [2] = target: Cytochrome P450 2C9 (Homo sapiens) (UniProt P11712); assay: qHTS Assay for Inhibitors and Substrates of Cytochrome P450 2C9 (AID 883); further: potency means the concentration at half of the fitted maximal effect; nearly all actives have a fitted effect of over 60% in size
# In short: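 Turnover of Luciferin-H (100uM, KM) by 10nM human CYP2C9 was measured over 60 min at 37C with NADPH regeneration; inhibitors and some substrates reduce luminescence. Data normalized to sulphaphenazole 57uM.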
# [3] = qHTS profiling for inhibitors of Plasmodium falciparum (3D7) proliferation (AID 743322);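 further: infected erythrocytes exposed to compound for 72 h before lysis; 100% = DMSO vehicle wells and 0% = 0.29 µM artemisinin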; details: P. falciparum 3D7 proliferation; at 28.7 µM (top of the series) unless noted
# In short: (§1)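 Parasite DNA was quantified by SYBR Green I fluorescence (ex 485, em 535 nm) after overnight lysis in saponin/Triton buffer at room temperature. Cultures at 0.3% parasitemia and 2.5% hematocrit were first exposed to compound for 72 h at 37 C; signals were normalised to artemisinin (0.29 uM) and vehicle wells.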
# [4] = qHTS profiling for inhibitors of Plasmodium falciparum (DD2) proliferation (AID 743323; call rule not given here); details: lower = more inhibition; at 28.7 µM (top of the series) unless noted
# In short: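 Parasite proliferation measured via DNA-dye fluorescence, as uninfected erythrocytes lack DNA. Cultures at 0.3% parasitemia and 2.5% hematocrit incubated 72 h with compound; signal scaled between vehicle and 0.29 uM artemisinin wells.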
# [5] = qHTS profiling for inhibitors of Plasmodium falciparum (HB3) proliferation (AID 743324); details: Plasmodium falciparum HB3 blood-stage proliferation; at 28.7 µM (top of the series) unless noted;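 further: 100% = DMSO vehicle wells and 0% = artemisinin-treated control wells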
# In short: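 SYBR Green fluorescence (485 ex/535 em) of lysed cultures, incubated overnight at room temperature in the dark, quantifies parasite DNA. Infected erythrocytes at 0.3% parasitemia and 2.5% hematocrit were exposed 72 h; values normalized to DMSO and 0.29 uM artemisinin controls.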
# [6] = qHTS profiling of the MIPE4 collection as inhibitors of Plasmodium falciparum (3D7) proliferation (AID 743344; call rule not given here;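 further: scaled between DMSO vehicle wells and 0.29 µM artemisinin as full inhibition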); details: P. falciparum 3D7 in erythrocytes, SYBR Green DNA fluorescence, 72 h; at 5.51 µM (top of the series) unless noted
# In short: as §1
# [7] = qHTS profiling of the MIPE4 collection as inhibitors of Plasmodium falciparum (DD2) proliferation (AID 743345; call rule not given here); details: P. falciparum Dd2 in erythrocytes, SYBR Green DNA, 72 h; at 5.51 µM (top of the series) unless noted
# In short: as §1
# [8] = qHTS profiling of the MIPE4 collection as inhibitors of Plasmodium falciparum (DD2) proliferation (Rep 2) (AID 743346; call rule not given here); details: P. falciparum Dd2 in erythrocytes, SYBR Green DNA, 72 h; at 5.51 µM (top of the series) unless noted
# In short: as §1
# [9] = qHTS profiling of the MIPE4 collection as inhibitors of Plasmodium falciparum (HB3) proliferation (AID 743347; call rule not given here;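 further: plate controls were DMSO vehicle wells for no effect and artemisinin wells for full effect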); details: P. falciparum HB3 in erythrocytes, SYBR Green DNA, 72 h; at 5.51 µM (top of the series) unless noted
# In short: as §1
# [10] = target: Cytochrome P450 3A4 (Homo sapiens) (UniProt P08684); assay: qHTS Assay for Inhibitors and Substrates of Cytochrome P450 3A4 (AID 884); further: nearly all actives have a fitted effect of over 50% in size; further: potency means the concentration at half of the fitted maximal effect; on activity change, negative = inhibition: on the % scale 0 is the no-effect control and ±100 the full control effect
# In short: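 Luminescent readout of luciferin produced by CYP3A4 (20 nM) dealkylation of Luciferin-PPXE, 25 uM (its KM). NADPH-driven reaction ran 60 min at RT after 10 min compound preincubation; data scaled to 57 uM ketoconazole as 100% inhibition.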
# [11] = target: Cytochrome P450 3A4 (Homo sapiens) (UniProt P08684); assay: qHTS Assay for Activators of Cytochrome P450 3A4 (AID 885); further: nearly all actives have a fitted effect of over 65% in size; further: potency means the concentration at half of the fitted maximal effect
# In short: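 Using 20nM recombinant human CYP3A4 in potassium phosphate (200mM), substrate Luciferin-PPXE at 25uM, luminescent luciferin detection followed a 60-min RT NADPH reaction; data scaled to 57 uM ketoconazole.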
# [12] = target: Cytochrome P450 2C19 (Homo sapiens) (UniProt P33261); assay: qHTS Assay for Inhibitors and Substrates of Cytochrome P450 2C19 (AID 899); further: potency means the concentration at half of the fitted maximal effect; nearly all actives have a fitted effect of over 60% in size
# In short: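 Reactions contain 5nM enzyme, 10uM Luciferin-H EGE (KM) and 50mM KPO4; compound preincubates 10 min at 37C, NADPH regeneration starts turnover for 60 min. Luminescence after detection reagent gives activity.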
# Chain of Cytochrome P450 3A4 (Homo sapiens) (P08684 whole entry, looked up): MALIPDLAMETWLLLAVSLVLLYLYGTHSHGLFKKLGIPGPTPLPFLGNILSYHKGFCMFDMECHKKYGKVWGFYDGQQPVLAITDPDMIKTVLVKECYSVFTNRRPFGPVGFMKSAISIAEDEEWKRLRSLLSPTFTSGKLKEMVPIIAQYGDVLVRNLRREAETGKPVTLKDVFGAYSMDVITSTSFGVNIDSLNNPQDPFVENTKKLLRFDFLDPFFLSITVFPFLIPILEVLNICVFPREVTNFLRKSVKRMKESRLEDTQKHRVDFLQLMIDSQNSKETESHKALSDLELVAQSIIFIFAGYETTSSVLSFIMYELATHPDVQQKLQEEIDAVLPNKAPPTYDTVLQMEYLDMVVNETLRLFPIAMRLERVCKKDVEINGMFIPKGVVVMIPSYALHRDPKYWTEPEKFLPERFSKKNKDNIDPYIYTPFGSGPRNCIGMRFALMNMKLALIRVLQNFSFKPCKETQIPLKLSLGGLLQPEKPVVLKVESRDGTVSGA
# Chain of Cytochrome P450 2C9 (Homo sapiens) (P11712 whole entry, looked up): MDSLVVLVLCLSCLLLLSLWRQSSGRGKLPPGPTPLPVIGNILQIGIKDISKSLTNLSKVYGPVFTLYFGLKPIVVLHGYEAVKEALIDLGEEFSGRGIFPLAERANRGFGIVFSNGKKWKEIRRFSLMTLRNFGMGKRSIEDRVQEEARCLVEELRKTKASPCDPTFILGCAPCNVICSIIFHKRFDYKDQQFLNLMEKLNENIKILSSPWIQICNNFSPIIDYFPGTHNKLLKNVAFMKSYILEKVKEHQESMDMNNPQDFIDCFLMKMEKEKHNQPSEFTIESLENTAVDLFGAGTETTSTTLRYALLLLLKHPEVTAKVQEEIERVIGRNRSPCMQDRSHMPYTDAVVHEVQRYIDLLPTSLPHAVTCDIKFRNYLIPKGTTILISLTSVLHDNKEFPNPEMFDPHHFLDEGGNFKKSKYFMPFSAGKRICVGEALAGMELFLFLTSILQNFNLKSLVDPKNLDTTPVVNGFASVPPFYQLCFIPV
# Chain of Cytochrome P450 2C19 (Homo sapiens) (P33261 whole entry, looked up): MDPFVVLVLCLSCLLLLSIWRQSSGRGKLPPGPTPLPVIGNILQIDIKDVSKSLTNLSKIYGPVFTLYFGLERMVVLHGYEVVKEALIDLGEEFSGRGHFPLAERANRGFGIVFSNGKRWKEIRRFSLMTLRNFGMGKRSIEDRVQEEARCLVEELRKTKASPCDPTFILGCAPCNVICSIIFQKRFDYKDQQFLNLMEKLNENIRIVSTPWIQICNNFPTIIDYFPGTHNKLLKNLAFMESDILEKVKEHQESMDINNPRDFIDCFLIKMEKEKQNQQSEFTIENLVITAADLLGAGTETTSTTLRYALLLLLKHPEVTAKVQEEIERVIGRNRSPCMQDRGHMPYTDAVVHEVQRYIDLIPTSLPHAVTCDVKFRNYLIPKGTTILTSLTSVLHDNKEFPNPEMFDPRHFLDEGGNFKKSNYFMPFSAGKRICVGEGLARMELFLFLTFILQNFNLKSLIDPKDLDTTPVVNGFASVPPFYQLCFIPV
smiles,measurement,setting,value
CC[C@@H](C(=O)[C@@H](C)[C@@H](O)[C@H](C)[C@@H]1O[C@@H]([C@@H](CC)C(=O)O)CC[C@@H]1C)[C@H]1O[C@]2(C=C[C@@H](O)[C@]3(CC[C@@](C)([C@H]4CC[C@](O)(CC)[C@H](C)O4)O3)O2)[C@H](C)C[C@@H]1C,Potency,[1],235 nM (active)
CC(=O)c1c(O)c(C)c(O)c2c1OC1=CC(=O)[C@H](C(C)=O)C(=O)[C@]12C,Potency,[2],12.6 nM (active)
COC(=O)C[C@](O)(CCCC(C)(C)O)C(=O)O[C@@H]1C(OC)=CC23CCCN2CCc2cc4c(cc2[C@H]13)OCO4 (stereo partly drawn),Potency,[1],83.3 nM (active)
C[C@@H]1[C@@H](CC(C[C@H]2O[C@@H]3O[C@]4(C)CC[C@@H]5[C@H](C)CC[C@@H]([C@H]2C)[C@@]35OO4)C(=O)NCc2ccc(F)cc2)O[C@@H]2O[C@]3(C)CC[C@H]4[C@H](C)CC[C@@H]1[C@@]24OO3 (stereo partly drawn),remaining parasite growth % (stronger effect = lower value),[3],-0.677%
same,"activity, percent of control",[4],0.0214%
same,"remaining proliferation (% of control), lower = more inhibition",[5],0.676%
CN(C)C(=O)CCSC(SCCC(=O)O)c1cccc(/C=C/c2ccc3ccc(Cl)cc3n2)c1 (stereo not drawn),max response,[1],41.4% (inactive)
CN(C)CCC(=O)[C@@]1(O)CC[C@H]2[C@H]3CC=C4C[C@@H](O)CC[C@]4(C)[C@H]3CC[C@]21C,Potency,[2],2510 nM (active)
COC(=O)C1(O)CC2OC1(C)n1c3ccccc3c3c4c(c5c6ccccc6n2c5c31)C(=O)NC4 (stereo not drawn),"parasite growth, % of DMSO control",[6],4.95%
same,"parasite growth remaining, % of DMSO control (lower = more inhibition)",[7],7.86%
same,"parasite growth, % of control (lower = inhibition)",[8],21.3%
same,"growth, % of control",[9],4.75%
COC12CC[C@@]3(C[C@@H]1C(C)(O)C(C)(C)C)[C@H]1Cc4ccc(O)c5c4[C@@]3(CCN1CC1CC1)[C@H]2O5 (stereo partly drawn),Potency,[1],31600 nM (active)
N#CC(C#N)=NNc1cccc(Cl)c1,Potency,[10],1260 nM (active)
same,Potency,[11],inactive
C[C@@]12CCC3c4ccc(O)cc4CCC3C1CCC2O (stereo partly drawn),Potency,[10],inactive
CC(C)CC(N)C1(c2ccc(Cl)cc2)CCC1 (stereo not drawn),Potency,[10],1580 nM (active)
same,Potency,[11],inactive
COc1cc2c(cc1OC)C1C(=O)c3c(cc4c(c3O)C=CC(C)(C)O4)OC1CO2 (stereo not drawn),Potency,[10],15800 nM (active)
same,Potency,[11],inactive
COc1cc2c(cc1OC)C1C(=O)c3c(O)cc4c(c3OC1CO2)C=CC(C)(C)O4 (stereo not drawn),Potency,[10],15800 nM (active)
same,Potency,[11],inactive
O=c1c2ccccc2c2ccccc2c(=O)n1-c1cc2c3ccccc3ccc2c2ccccc12,Potency,[2],316 nM (active)
same,Potency,[12],158 nM (active)
C[C@@]12CC[C@@H]3[C@H](CCC4=CC(=O)CC[C@]43C)[C@@H]1CC[C@@H]2C(=O)Cn1cnc2c(=S)nc[nH]c21,"activity change, negative = inhibition",[10],119% [at 11.4 µM] (inactive)
same,Potency,[11],3160 nM (active)
CC(C)C1C(=O)N2CCCC2[C@]2(O)O[C@@](NC(=O)[C@@H]3C=C4c5cccc6[nH]cc(c56)C[C@H]4N(C)C3)(C(C)C)C(=O)N12 (stereo partly drawn),Potency,[10],1260 nM (active)
same,Potency,[11],inactive
